# The list is not random: actives were taken first. Their share in the collection is about 5.8%.
# MCF10A rereplic = DNA re-replication induction in MCF 10a cells; MCF 10A DNA re-replication, Hoechst nuclear intensity, 48 h; Potency, µM (series often up to 46.1 µM), inactives show top-dose activity, positive = re-replication, hits mostly activators; 350,000 tested, 2.9% active; AID 624296; note: % of control where 0% means no effect; nearly all actives have a fitted effect of over 50% in size
# PINK1 modulator = modulators of PINK1 expression; PINK1 immunofluorescence, high-content cytometry, 24 h; Potency, µM (titrated, usually from 76.6 µM), without a hit: top-dose activation (PINK1 increase), hits mostly activators; 410,000 tested, 0.2% active; AID 624263; active = well fitted activation curve with a large enough effect; inconclusive = small, poorly fitted or top-dose-only effect; cell line not stated here; note: % of control where 0% means no effect; nearly all actives have a fitted effect of over 65% in size
#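 Stable cell line treated 24 h with compounds at 5 concentrations (CCCP controls), then fixed and immunostained for PINK1 plus nuclear and cell stains; PINK1 immunofluorescence quantified by laser-scanning microplate cytometry.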
# SW480 rerep = induces DNA re-replication in SW480 colon adenocarcinoma cells; AID 624297; 340,000 tested, 1.8% active; SW480 DNA re-replication, Hoechst DNA content imaging, 48 h; Potency, µM (doses to about 46.1 µM), inactives show top-dose re-replication activation, usual class: activators; note: % of control where 0% means no effect; nearly all actives have a fitted effect of over 55% in size
#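 Treated cells incubate 48 hr (37 C, 5% CO2), are stained 40 min with Hoechst, and nuclear fluorescence is enumerated; a rise in nuclei with high DNA signal marks re-replication.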
# KB-V1 MDR tox = KB-V1 MDR subline cytotoxicity. KB-V1 MDR cells viability, CellTiter-Glo, 72 h. Potency, µM (titrated, usually from 46.1 µM), most hits filed as cytotoxic. 400,000 tested, 3.4% active. AID 1347076; note: % is set by controls: 0 for no effect and ±100 for the full control effect; nearly all actives have a fitted effect of over 60% in size
#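 Compound-treated KB-V1 multidrug-resistant cells, 72 h, 37 degrees C; viability by CellTiter-Glo. Fitted qHTS curves give the values.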
# KB-3-1 tox = kills parental KB-3-1 adenocarcinoma cells; KB-3-1 viability, CellTiter-Glo ATP luminescence, 72 h; Potency, µM (top dose mostly 46.1 µM), hits mostly cytotoxic; 400,000 tested, 1.4% active; note: % is set by controls: 0 for no effect and ±100 for the full control effect; nearly all actives have a fitted effect of over 60% in size
#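 KB-3-1 parental drug-naive adenocarcinoma cells in DMEM/10% FBS, incubated 72 h at 37 C with pin-transferred compounds across a concentration series. Viability by CellTiter-Glo luminescence; concentration-response curves fitted after normalization.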
# ALOX12 inh = inhibitors of human 12S-lipoxygenase ALOX12 | 580,000 tested, 1.1% active | purified 12hLO, xylenol orange hydroperoxide absorbance | Potency, µM (doses to about 108 µM), inactives show top-dose activity change, negative = inhibition, actives largely listed as inhibitors | P18054 | AID 1671190; note: % is set by controls: 0 for no effect and ±100 for the full control effect
# Target sequence (P18054 whole entry, looked up): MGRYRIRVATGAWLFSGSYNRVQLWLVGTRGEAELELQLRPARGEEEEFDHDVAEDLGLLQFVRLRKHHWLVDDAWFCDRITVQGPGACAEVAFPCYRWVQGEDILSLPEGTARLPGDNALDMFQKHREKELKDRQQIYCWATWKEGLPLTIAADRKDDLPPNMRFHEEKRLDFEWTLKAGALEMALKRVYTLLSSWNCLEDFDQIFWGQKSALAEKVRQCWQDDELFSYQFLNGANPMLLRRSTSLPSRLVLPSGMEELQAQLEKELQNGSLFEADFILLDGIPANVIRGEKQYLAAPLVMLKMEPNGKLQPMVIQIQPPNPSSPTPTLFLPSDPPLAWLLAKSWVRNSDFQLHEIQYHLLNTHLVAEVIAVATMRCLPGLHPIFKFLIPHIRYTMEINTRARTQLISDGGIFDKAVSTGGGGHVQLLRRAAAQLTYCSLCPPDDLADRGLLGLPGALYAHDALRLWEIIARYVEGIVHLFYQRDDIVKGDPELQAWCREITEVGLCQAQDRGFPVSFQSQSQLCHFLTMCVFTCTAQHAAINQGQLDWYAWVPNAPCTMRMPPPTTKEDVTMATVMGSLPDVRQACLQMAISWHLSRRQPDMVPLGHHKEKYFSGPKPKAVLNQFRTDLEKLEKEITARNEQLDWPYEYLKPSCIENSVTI
#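 Purified human 12hLO (150 nM final) in 25 mM Hepes, 0.01% Triton X-100, pH 7.0 was preincubated 15 min at room temperature with compound. Then 40 uM arachidonic acid was added, 30 min. Hydroperoxide was read by Fe-XO absorbance ratio 573/405 nm.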
# An asterisk follows results filed as active; i = inactive; ? = inconclusive; / = not tested or not shown; ! = a repeat was not active; [ ] = remark or other dose. Unless noted, calls come from the whole dose curve; as a rule, active = well fitted curve in the direction sought with a large enough effect; inconclusive = small, poorly fitted or top-dose-only effect, or another doubt; inactive = no such curve, though single readings can be large; an effect the other way counts as inactive or inconclusive. Potency is the fitted concentration of half-maximal effect.
SMILES,MCF10A rereplic,PINK1 modulator,SW480 rerep,KB-V1 MDR tox,KB-3-1 tox,ALOX12 inh
CC(=O)OCC1=C(C(=O)O)N2C(=O)C(NC(=O)CCn3nc(C(F)(F)F)c(Br)c3C3CC3)C2SC1 (stereo unspecified),?,-0.5%,1.4%,i,i,35.5µM*
CC(C)CC(N)c1csc(NC(=O)NCCc2ccccc2)n1 (stereo unspecified),/,12.5%,/,i,i,11.7%
COc1ccc(CN(C)CC(=O)Nc2cc3oc4ccccc4c3cc2OC)c(OC)c1,?,9.6%,24.4%,i,i,-5.6%
O=C1C(Nc2ccccc2)=C(NS(=O)(=O)c2ccccc2)C(=O)c2ccccc21,-2.2%,2.7%,-1.2%,?,i,1.3%
NCc1csc(Nc2ccc(C(=O)c3ccccc3)cc2)n1,/,6.1%,/,?,5.8µM*,3.1%
O=[N+]([O-])c1cc2no[n+]([O-])c2cc1N1CCCCC1,3.26µM*,-6.5%,6.51µM*,i,?,?
COc1ccc(CN(Cc2ccccn2)C(=O)CN2C(=O)C(C)Oc3ccccc32)cc1 (stereo unspecified),27.6%,-1.5%[38.3 µM],13.7%,2.06µM*,i,0.4%
Cc1cc2c(cc1C)CSC(c1cc(Cl)ccc1O)SC2,/,/,/,/,/,12.6µM*
CCOC(C)C(=O)NCCc1cccs1 (stereo unspecified),/,/,/,/,/,-2.4%
COc1ccc(OC)c(/C=C2\SC(=S)N(Cc3cccnc3)C2=O)c1,6.51µM*,4.6%,16.4µM*,14.6µM*,?,-5.6%
Cc1ccc(Cc2c(-c3ccc(Cl)cc3)nc3cc(C)c(Br)c(C)n23)cc1,/,0.5%,/,i,i,8.91µM*
COc1ccc(C(C#N)=Cc2ccccc2OC)cc1,/,11.6%,/,8.2µM*,16.4µM*,-0.4%
C#CCN(Cc1ccc(C)cc1)C(=O)CCC(=O)CCC(=O)c1ccc(C)s1,/,/,/,/,/,-12.4%
C/C(=N/NC(=O)c1cccs1)c1ccc(N2CCOCC2)cc1,-1.6%,15.6%,0.517µM*,i,i,6.9%
O=C(N[C@H]1CCC(=O)N(CCSc2ccc(Br)cc2)CC1)OCc1ccccc1,3.9%,1.5%,3.1%,20.6µM*!,?,?
CCN(C(=O)COC(=O)/C=C/c1cccc(Br)c1)C1CCS(=O)(=O)C1 (stereo unspecified),?,-1.3%,?,i,i,-8.1%
CC(C)N1C[C@H](O)C[C@H]1c1nnc2n1CCN(C(=O)COc1ccc(F)cc1)C2,/,/,/,/,/,87.5%
CC1(C)CC(=O)C2=C(C1)NC1=C(C(=O)c3ccccc31)C2c1ccc(O)cc1 (stereo unspecified),-1.0%,1.1%,-1.9%,i,i,?
O=C(N/N=C/c1ccc(Cl)c([N+](=O)[O-])c1)c1ccc2c(c1)OCCO2,-0.4%,3.2%,?,i,i,-26.5%
COc1ccc2nc(Nc3sc4c(c3C(N)=O)CCCC4)sc2c1,?,10.6%,2.6%,i,i,22.4µM*
Clc1ccc(-c2nnc3sc(-c4ccc(Br)o4)nn23)c(Cl)c1,9.2µM*,15.2%,3.2%,?,i,?
COCCCNC(=O)C(=O)Nc1ccc2c(c1)N(S(=O)(=O)c1cccs1)CCC2,1.3µM*,2.5%,1.03µM*,1.03µM*,1.16µM*,2.3%
C=CCn1c(-c2cc(OC)c(OC)c(OC)c2)n[nH]c1=S,-18.2%,2.9%[38.3 µM],-3.6%,?,i,?
CCCCC(=O)NNC(=O)c1c(O)c2ccccc2[nH]c1=O,?,0.3%,-4.6%,9.2µM*,i,4.7%
CN(C)CCN(CC1CCCCC1)C(=O)Nc1ccc(F)cc1,/,/,/,/,/,-1.2%
SMILES,MCF10A rereplic,PINK1 modulator,SW480 rerep,KB-V1 MDR tox,KB-3-1 tox,ALOX12 inh
N=C1SCC(=O)N1/N=C/c1ccccc1,23.0%,-0.3%,?,6.51µM*,7.31µM*,5.4%
CCCOc1ccc2c(CC)cc(=O)oc2c1C,10.1%,-1.6%,8.0%,13µM*,i,-9.5%
N#CC(C(=O)CCc1ccccc1)C(=O)Nc1ccccc1Cl (stereo unspecified),/,/,/,/,/,-0.5%
O=C(CCNC(=O)c1ccc(Br)cc1)Nc1nccs1,0.2%,3.3%,-1.3%,?,i,i
CC(C)C(=O)N1CCC2(CC1)OC(=O)N(CCOc1ccccc1)C2(C)c1cccnc1 (stereo unspecified),/,/,/,/,/,-13.7%[176 µM]
CCCN(C(=O)/C=C/c1ccc(S(=O)(=O)N(CC)CC)cc1)C1CCS(=O)(=O)C1 (stereo unspecified),-4.6%,1.7%,-4.7%,23.1µM*,i,84.5%
Cn1cc(CN2C[C@@H](F)[C@@H](OCc3nc4ccccc4o3)C2)c2ccccc21,/,/,/,/,/,1.7%[176 µM]
CCC(C)(C)n1nnnc1CN1CCC(NC(=O)c2ccccc2C)CC1,6.2%,-1.1%,-4.0%,i,i,-14.1%
CCC1=C(C(=O)OC)C(c2cccc(C)c2)N2C(CC(=O)Nc3ccc(OC)cc3)=CSC2=N1 (stereo unspecified),/,/,/,/,/,-9.4%
Cn1nc(-c2ccc(OCC(=O)Nc3ccccc3)cc2)c2ccccc2c1=O,0.6%,1.3%,-12.0%,?,i,-2.6%
Cc1ccc(-c2nc3c(Cl)cc(C(F)(F)F)cn3c2Cc2ccccc2C(F)(F)F)cc1,/,2.0%,/,i,i,?
O=C(Nc1nc(-c2cc(Cl)sc2Cl)cs1)c1ccc(Br)s1,?,?,-7.0%,?,20.6µM*,13.7%
COc1ccc(Cc2c(-c3cccc(Cl)c3)nc3c(C)cc(Br)cn23)c(C)c1,/,?,/,i,?,7.94µM*
C=CCSc1nnc(NC(=O)c2cc(=O)c3cc(CC)ccc3o2)s1,/,/,/,/,/,14.5%
CCOc1cc(S(=O)(=O)NCc2ccc(OC)cc2)c(OCC)cc1-n1cnnn1,?,5.62µM*,?,5.17µM*,i,-20.4%
CCOC(=O)c1cc(-c2ccc3c(c2)OCCO3)nc2c1c(C)nn2CCC#N,11.6µM*,0.5%,?,i,i,-4.9%
COc1ccc(NC(=O)COc2ccccc2Cc2ccccc2)cc1S(N)(=O)=O,5.6%,1.0%,-7.0%,10.3µM*,16.4µM*,1.7%
Cc1nc(NC(=O)c2ccco2)sc1C(=O)O,1.0%,0.4%,-9.3%,4.61µM*,13µM*,-2.8%
CCCC(C)C(=O)NCc1cccs1 (stereo unspecified),/,/,/,/,/,-5.9%

# Assay outcomes deposited in PubChem by National Center for Advancing Translational Sciences (NCATS).
